From PubChem BioAssay AID488890 (Southern Research Specialized Biocontainment Screening …, 2010)
Among all 320,000 compounds or so, about 1,300 (0.41%) were called active. Not shown: some 3% with an inconclusive outcome. How the calls were made is not given here. A selection follows. Potency and affinity values are given separately.

Experiment: growth inhibition of non-replicating M. tuberculosis (AID 488890);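 further: plate controls were DMSO cells for no effect and high antibiotic wells for full effect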
Conditions: Mycobacterium tuberculosis non-replicating, at 25 µM, stronger effect = higher value

Structure (SMILES) | inhibition [%]
COc1ccc(CN2CCC(n3nccc3NC(=O)C3CC3)CC2)c(OC)c1OC | -1.17
O=S(=O)(NCCN1CCOCC1)c1cc(Cl)ccc1Cl | 10.9
CC(C)(C)c1cc(C(=O)N/N=C/c2ccc(-c3ccccc3[N+](=O)[O-])o2)n[nH]1 | 26.9
Cc1cc(C(=O)N/N=C/c2ccc(C)s2)n[nH]1 | 4.06
Cc1ccsc1/C=N\NC(=O)c1cc(C(C)(C)C)[nH]n1 | 12.6
Cc1cc(C(=O)N/N=C/c2cccc([N+](=O)[O-])c2O)n[nH]1 | 14.7
Cc1c(C(=O)OCC[N+]2(C)CCCCC2)oc2ccccc12 | -0.02
O=C(NCC(c1cccs1)N1CCOCC1)c1cccc([N+](=O)[O-])c1 (configuration not stated) | 3.78
O=C(NCC(c1cccs1)N1CCOCC1)c1ccc([N+](=O)[O-])cc1 (configuration not stated) | -4.42
CCOCCCN(C(=O)c1snc(C(N)=O)c1N)C(C(=O)NC1CCCC1)c1ccc(O)cc1 (configuration not stated) | 12.3
CCCN(Cc1nnc(-c2ccccc2Cl)o1)C(=O)c1oc2ccccc2c1C | -13.1
O=C(c1ccc(Cl)s1)N(Cc1nnc(-c2ccccc2Cl)o1)C1CC1 | 31.8
CCCN(Cc1nnc(-c2ccccc2Cl)o1)C(=O)c1cc2ccccc2o1 | 30.8
O=C(C1=COCCO1)N(Cc1nnc(-c2ccccc2Cl)o1)C1CC1 | 2.01
COc1ccc(S(=O)(=O)N2CCOC23CCN(S(=O)(=O)c2cc(C)ccc2OC)CC3)cc1 | 5.02
CC(NC(=O)CC1Sc2ccccc2NC1=O)c1ccccc1 (configuration not stated) | 0.31
CCN(CC)C(=O)C(=O)N/N=C/c1ccc(C(=O)OC)cc1 | -0.1
CCOc1cc2c(cc1OCC)C(c1ccc(C(=O)O)cc1)NCC2 (configuration not stated) | -6.9
Cc1cccc(C(=O)O/N=C(\N)c2cccc([N+](=O)[O-])c2)c1 | 75
N/C(=N/OC(=O)c1cccc([N+](=O)[O-])c1)c1cccc([N+](=O)[O-])c1 | 18.3
COc1ccc(C(CNC(=O)c2cccc(NC(=O)c3cccs3)c2)N2CCCC2)cc1 (configuration not stated) | 27.7
CCn1nc(-c2ccccc2)nc2c(=O)n(C)c(=O)nc1-2 | -28.8
Cn1nc(-c2ccccn2)nc2c(=O)n(C)c(=O)nc1-2 | 74.7

Structure (SMILES) | inhibition [%]
CC1(C)CN(c2ccc(Br)cc2Br)C1=O | 8.63
CCOC(=O)N1CCN(S(=O)(=O)c2ccc(C(=O)N(CCCN(C)C)c3nc4cc(OC)ccc4s3)cc2)CC1 | 8.58
OCc1ccc(O)c2ncccc12 | 26
Oc1ccc(CNc2ccccc2F)c2cccnc12 | 38.5
CCCn1c(C(C)Nc2nc(-c3ccc(C)cc3)cs2)nc2cc(Cl)c(Cl)cc21 (configuration not stated) | 17.9
COc1ccccc1NC(=O)Cn1cnc2sc(C(=O)Nc3cc(OC)c(OC)c(OC)c3)c(C)c2c1=O | -13
Cc1ccc(NC(=S)N2CCC(NC(=O)C3CCCCC3)CC2)cc1C | -8.16
Cc1nn(CC(=O)NCc2cc3ccccc3[nH]2)c(C)c1[N+](=O)[O-] | -11.5
COC(=O)c1ccc(NC(=O)c2ccc(NC(=O)c3ccco3)cc2)cc1 | 9.4
O=C(CNC(=O)c1ccco1)NCC(=O)OCc1ccc(C(=O)Oc2ccc(Cl)cc2)cc1 | 5.36
O=C(CNC(=O)c1ccco1)OCc1ccc(C(=O)c2ccccc2)cc1 | 74.7
O=C(Nc1ccc(OC(=O)c2ccco2)cc1)c1ccco1 | 53.6
O=C(CCN1C(=O)/C(=C\c2ccccc2)SC1=S)NNC(=O)c1ccccc1O | -13.1
CN(C)CCCNC1CS(=O)(=O)CC1O (configuration not stated) | -14.7
CCOC(=O)C1=C(C)NC2=C(C(=O)CC(C)(C)C2)C1c1ccc2c(c1)CCCN2C (configuration not stated) | 58.9
COCCN1C(=O)/C(=C/c2c(OC)cc(OC)cc2OC)C(=O)N(c2ccccc2)C1=O | 2.58
Cc1cccc(NC(=O)CC(=O)Nc2cccc(C)c2)c1 | 17.8
CCOC(=O)c1c(NC(C)=O)sc2c(OC)c(Br)ccc12 | 3.98
CCOC(=O)c1c(NC(C)=O)sc2c(O)c(Br)ccc12 | 33.9
Cc1onc(-c2c(F)cccc2Cl)c1C(=O)N(Cc1ccccc1)C(C)C | 7.25
CC1CC(C)CN(S(=O)(=O)c2ccc3oc(=O)ccc3c2)C1 (configuration not stated) | -8.91
COC(=O)c1ccccc1NC(=O)CCCn1nc([N+](=O)[O-])cc1C | 1.55
CC1CCC(NC(=O)c2cc3ccccc3cc2O)CC1 (configuration not stated) | 38.1

Structure (SMILES) | inhibition [%]
COC(=O)c1cc2c(C)c(C)c3ccccn3c-2c1C(=O)OC | 2.38
CC(C)OC(=O)c1cccc2c1C(=O)c1ccccc1-2 | 1.02
Cc1cc(C(=O)CCC(=O)Nc2ncccc2C)c(C)s1 | 25.8
CS(=O)(=O)N1CCc2cc(S(=O)(=O)Nc3ccc4c(c3)OCCO4)ccc21 | 5.57
Cc1cccc(OCC(=O)Nc2nnn(C)n2)c1C | 7.29
Cc1ccc(OCC(=O)Nc2nnn(C)n2)c(C)c1 | -10.8
CCn1nnc(NC(=O)COc2ccc([N+](=O)[O-])cc2)n1 | 15.6
CCOc1ccc(C(=O)Nc2nnn(CC)n2)cc1 | -19.1
NC(N)=NS(=O)(=O)c1ccc(NC(=S)NC(=O)c2ccc(Br)cc2)cc1 | 2.25
CN(C)CCC#CC1(O)c2ccccc2-c2ccccc21 | -5.2
CCc1ccc(CNC(=O)c2ccc3nc(C4CCCCC4)oc3c2)nc1 | 56.5
O=C1c2ccccc2C(=O)N1CC#CCN1CCN(C(c2ccccc2)c2ccccc2)CC1 | -1.98
c1ccc(Cc2nc(-c3ccccn3)no2)cc1 | 16.8
c1ccc(-c2noc(CC3CCCCC3)n2)cc1 | 69.6
c1ccc(CCc2nc(-c3cccnc3)no2)cc1 | 20
c1ccc(-c2noc(C3CCCCC3)n2)nc1 | 18.3
CC(=O)CC1=NC(C)(C)Cc2ccccc21 | 0.57
c1ccc(CNc2ccc3ccccc3n2)nc1 | 21.1
COc1cc2c(cc1NC(=O)COC(=O)C1CC(=O)N(Cc3ccco3)C1)oc1ccccc12 (configuration not stated) | 6.37
Cc1ccc(-n2c(-c3ccncc3)nnc2-c2cccs2)cc1 | -0.27
O=C(c1cccc([N+](=O)[O-])c1)N1CCN(c2cccc(Cl)c2)CC1 | 38.1
COc1ccccc1N1CCN(C(=O)c2cc(C(=O)N3CCN(c4ccccc4OC)CC3)cc([N+](=O)[O-])c2)CC1 | 12.5
O=C(c1ccc([N+](=O)[O-])s1)N1CCN(c2ccccc2)CC1 | -13.2

Structure (SMILES) | inhibition [%]
COc1ccccc1N1CCN(C(=O)c2ccc(Br)s2)CC1 | 70.2
NC(=O)CCn1ccc2ccccc21 | 2.82
Cc1cc(C)n(C(=O)c2ccc(C)c(S(=O)(=O)N3CCCCC3)c2)n1 | -9.14
Cc1ccc(C(C)C)cc1OCC(=O)NNC(=O)Nc1ccccc1 | -5.51
Cc1c(Cl)cccc1NC(=O)CCC(=O)NNC(=O)c1ccccc1Cl | 3.92
COc1ccc(C(=O)NNC(=O)C(=O)Nc2ccc(C)c(Cl)c2)cc1 | 73
Cc1cc(NC(=O)c2ccccc2C)ccc1NC(=O)c1ccccc1Cl | -10.5
Cc1c(Cl)cccc1NC(=O)CNC(=O)c1ccccc1F | 17.3
Cc1ccc(S(=O)(=O)NCC(=O)NCC(=O)OCc2c(F)cccc2Cl)cc1 | -16.7
COC(=O)c1c(NC(=O)c2cccc([N+](=O)[O-])c2)sc(C(N)=O)c1C | 51.4
COc1cc(/C=N/NC(=O)c2ccc(N)cc2)ccc1OC(=O)c1cccc(C)c1 | 35.7
CCN(C(=O)COC(=O)c1cc2ccccc2cc1O)C1CCS(=O)(=O)C1 (configuration not stated) | 9.53
CC(C)CC(NC(N)=O)C(=O)Nc1ccc(Cl)c(Cl)c1 (configuration not stated) | 13.8
CCNC(=O)/N=C1/NC(=O)C(C(C)C)O1 (configuration not stated) | 0.48
CC(C)(C)NC(=O)Cn1cc(C(=O)c2ccccc2F)c2ccccc21 | 0.38
CN=Cc1nc(-c2ccccc2)oc1O | 10.9
CCCCOc1ccc(-c2nc(/C=N/c3nccs3)c(O)o2)cc1 | 62.2
O=C(O)CN(Cc1ccccc1)S(=O)(=O)c1ccc2c(c1)OCCO2 | -8.61
CC1CN(C(=O)c2ccc(COc3ccc(C(C)C)cc3)o2)CC(C)O1 (configuration not stated) | 54.3
COc1ccc(NC(C)=O)cc1NC(=O)CSc1nnc(-c2ccc(F)cc2)n1N | -6.88
O=[N+]([O-])c1ccc(NC(=S)N2CCc3ccccc3C2)cc1 | -1.08
CC[n+]1c(/C=C(/C)SC)sc2ccccc21 | 67
CC[n+]1c(/C=C(\C)SC)sc2ccccc21 | 0.12

Structure (SMILES) | inhibition [%]
CCn1c(N2CCN(C(=S)NCCc3ccccc3)CC2)nc2ccccc21 | 63.9
Cc1[nH]c2ccc(OC(F)(F)F)cc2c1CCNCc1cccc([N+](=O)[O-])c1 | 77.6
COc1ccc2[nH]c(C)c(CCNCc3cn(C)c4ccccc34)c2c1 | 60.3
CC1=C(CCN2CCN(C3CCCC3)C(CCO)C2)C(C)(C)CCC1 (configuration not stated) | 54.5
CC1=C(CCN2CCN(C(C)C)C(CCO)C2)C(C)(C)CCC1 (configuration not stated) | 12.7
CCOc1ccccc1NC(=S)N1CCC(c2nc3ccccc3o2)CC1 | 29.4
COc1ccc(NC(=O)Cn2nnc(C(=O)NCc3ccco3)c2N)cc1 | -3.46
CCCC1(CCC)NC(=O)NC1=O | 36.8
O=C(CCc1ccccc1)NCc1ccncc1 | 7.15
Cc1nc(Nc2ccc(S(N)(=O)=O)cc2)oc1C | 71.4
CSc1ccc(C(=O)C2CCCN(C(=O)c3nonc3C)C2)cc1 (configuration not stated) | 62.8
CSc1ccc(C(=O)C2CCCN(C(=O)c3ccc4c(c3)OCO4)C2)cc1 (configuration not stated) | 71.2
C=CCN(CC=C)C(=O)C1CC(=O)N(c2ccc(Br)cc2)C1 (configuration not stated) | 0.89
O=c1cc(NS(=O)(=O)c2ccccc2)nc(SCc2c(Cl)cccc2Cl)[nH]1 | -0.92
O=C(NNc1cccc(Cl)n1)Nc1ccc(F)cc1 | 9.17
CCCCC(=O)N(CCOC)c1nnc(-c2ccc(OC)cc2)s1 | 11.8
CCC(=O)N1c2ccc(S(=O)(=O)N3CCN(CC)CC3)cc2CC1C (configuration not stated) | -2.95
Cn1c(C(F)(F)F)nc2c(=O)oc3ccccc3c21 | 71.2
Cc1nc2c(=O)oc3ccccc3c2n1-c1ccccc1 | 66.8
Cc1cc(Cl)c2oc(C(=O)N3CCN(c4cccc(C)n4)CC3)c(C)c2c1 | 22.3
